High-throughput results as filed in PubChem BioAssay.
Rows were chosen to be rich in hits. Some 4.8% of all compounds tested hit in one or more screens of this group.
hcDAF-12 act = activates DAF-12 receptor from parasite H. contortus; HEK293 hcDAF-12 lit1-tk-luc reporter, luminescence; 0% DMSO, 100% Δ7-dafachronic acid; activation, % at 6.8 µM; hit rate 1.4% among 370,000;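 active = activation above the mean of all tested compounds plus 3 SD, cut at about 5.5% in these data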;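 note: 100% = response to 3 µM Δ7-dafachronic acid high control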
DAX1 inh-1 = NR0B1 (DAX1) inhibition | P51843 | HEK293 Gal4-DAX1 luciferase reporter, luminescence | inhibition, % at 6.75 µM | hit rate 0.99% among 340,000 | AID 504766;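 active = inhibition above the mean over all tested compounds plus 3 SD, cut at about 4.2% in these data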;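 note: 0% = DAX1-transfected cells with DMSO and 100% = empty-vector control cells with DMSO; inhibition shows as a rise in luminescence from relieved DAX1 repression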
Target sequence (P51843 207-470 limits assumed): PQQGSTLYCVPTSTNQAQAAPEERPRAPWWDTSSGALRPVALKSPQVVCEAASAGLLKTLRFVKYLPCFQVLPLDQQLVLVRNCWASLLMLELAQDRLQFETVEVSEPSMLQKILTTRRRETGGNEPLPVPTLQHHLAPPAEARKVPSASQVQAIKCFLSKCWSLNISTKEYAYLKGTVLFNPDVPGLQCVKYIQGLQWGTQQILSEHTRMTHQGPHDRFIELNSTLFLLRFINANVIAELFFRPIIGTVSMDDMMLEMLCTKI
hgDAF12 agonist = agonists of H. glycines DAF-12 nuclear receptor. hit rate 1.8% among 370,000. activation, % at 6.8 µM. AID 687014. HEK293 GAL4-hgDAF12 UAS-luciferase reporter, agonist luminescence; normalized to butyrate control;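 active = activation above a cutoff set at the mean of all screened compounds plus 3 SD, cut at about 10% in these data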;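 note: 0% = DMSO wells and 100% = sodium butyrate wells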
DAX1 inh-2 = DAX1 (NR0B1) inhibition, primary screen | inhibition, % at 6.8 µM | HEK293T StAR-luciferase reporter, SF-1/DAX-1 repression relief | AID 652010 | hit rate 1.1% among 370,000;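 active = inhibition above the mean over all tested compounds plus 3 SD, cut at about 3.6% in these data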;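 note: 0% = DAX-1 cells with DMSO and 100% = cells lacking DAX-1 with DMSO; higher inhibition means more luminescence from relief of DAX-1 repression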
ssDAF-12 act = S. stercoralis DAF-12 activation, primary screen; hit rate 1% among 370,000; AID 652126; activation, % at 6.8 µM; HEK293 ssDAF-12/GRIP1 lit1-tk-luc reporter, luminescence; % of 3 µM dafachronic acid response;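 active = activation above the mean over all tested compounds plus 3 SD, cut at about 0.9% in these data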;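 note: 0% = DMSO-only wells and 100% = 3 µM delta7-dafachronic acid wells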
SMARCA2 activ = increases SMARCA2 function in MMTV reporter cells; activation, % at 9.1 µM; hit rate 1% among 370,000; MG213 cells, MMTV-luciferase reporter, dexamethasone, overnight; AID 652017; in the data active = activation above about 7.8%;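 note: 0% = vehicle wells and 100% = reference activator wells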
LXR ag = counter-screen for hcDAF-12 agonists: agonists of human LXR-beta; 3,400 tested, under 10 active; HEK293 Gal4-LXR tk-luc reporter, luminescence, 24 h; normalized: DMSO 0%, positive control 100%; activation, % at 6.8 µM; AID 743027; shares compounds with hcDAF-12 act;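 active = mean percent activation of the reporter above a cutoff set as the average over tested compounds plus their standard deviation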
hcDAF12 ag = hcDAF-12 agonism, confirmation assay | shares compounds with hcDAF-12 act | HEK293 hcDAF-12 lit1-tk-luc reporter, luminescence; % of Δ7-dafachronic acid response | activation, % at 6.8 µM | hit rate 61% among 3,400 | AID 743032;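 active = mean activation across triplicate tests above the threshold derived from the earlier primary screen, cut at about 5.5% in these data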;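 note: 0% = DMSO only wells and 100% = 3 µM Δ7-dafachronic acid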
Active calls of the source: *; x = no result shown.

SMILES	hcDAF-12 act	DAX1 inh-1	hgDAF12 agonist	DAX1 inh-2	ssDAF-12 act	SMARCA2 activ	LXR ag	hcDAF12 ag
Cc1ccnc(NS(=O)(=O)c2ccc(NC(=O)c3ccc(S(=O)(=O)N4CC(C)OC(C)C4)cc3)cc2)n1 (configuration not stated)	19*	0	0	1	-1	0	0	1
Cn1c(=O)c2c(nc(SCCN3CCOCC3)n2Cc2ccc(F)cc2)n(C)c1=O	7.8*	4.4*	10	3	1	6	1	7.5*
Cc1nc2ccc(S(=O)(=O)NCC(=O)N(C)Cc3ccccc3F)cc2s1	-3	x	-3	-1	-1	-2	x	x
CCOC(=O)c1sc(=NC(=O)c2ccc(Cl)s2)n(C)c1C	6.7*	3	8	2	0	-1	2	15*
CCOC(=O)C1CSCCS(=O)(=O)N1Cc1cccc(F)c1 (configuration not stated)	-1	x	-2	1	-1	-4	x	x
Nc1cccc2c1C(=O)N(CCOc1ccccc1F)C2=O	18*	1	11*	3	1.9*	6	2	18*
COC(=O)N=Nc1c(O)[nH]c2ccc(Br)cc12	3	1	8	2	0	-3	x	x
COc1ccc(OC)c(C(=O)Nc2c(O)ccc3ccccc23)c1	7.0*	-1	1	0	0	3	0	6.1*
CC(C)Oc1cccc(-c2n[nH]c(=S)n2N=Cc2ccc(O)cc2O)c1	-1	x	-3	0	-2	0	x	x
CC1=CC(c2ccccc2)n2nc(N3C(=O)c4ccccc4C3=O)nc2N1 (configuration not stated)	0	4	3	0	-1	-1	x	x
Cc1cscc1NC(=O)/C=C/C(=O)O	6.8*	x	1	0	0	-1	0	1
CCOC(=O)c1[nH]c2ccc(Br)cc2c1NC(=O)CNC	9.9*	1	2	0	0	-6	0	5
CCNC(=O)N1CCN(c2ccc(N3CCN(Cc4ccccc4)[C@H](C)C3)c(C)c2)[C@H](C)C1	-2	x	-3	-1	-2	-2	x	x
O=C(CNc1ccc2ccccc2c1)N/N=C/c1cc2ccccc2nc1Cl	13*	-1	4	1	0	1	0	4
COC(=O)c1cc(-c2ccc(C(C)(C)C)cc2)c(=O)n2c1CCC2	7.1*	x	-1	1	-1	-1	0	1
COc1ccc(-n2c(SCC(=O)NCC3CCCO3)nc3c([nH]c4ccccc43)c2=O)cc1 (configuration not stated)	7.3*	0	3	0	0	-2	0	3
O=C(O)c1cccc(COc2cccc3ccccc23)c1	9.1*	-4	13*	3	1.3*	6	2	9.4*
Cc1ccc(S(=O)(=O)NCC2CCN(C(=O)C(=O)c3cc4ccccc4o3)CC2)cc1	0	x	-2	1	0	3	x	x
Fc1ccc(OCc2nnc(-c3ccccc3Br)o2)c(Cl)c1	7.1*	1	11*	1	0	6	1	3
O=C1NC(=O)C2C3C=CC(C12)C1C(=O)NC(=O)C31 (configuration not stated)	2	x	1	-1	-1	-7	x	x
COc1ccc(NC(=O)C2CCCC2)cc1	1	1	5	0	-1	5	x	x
O=C(Cn1cncn1)NCc1cccc(OC(F)F)c1	6.8*	-1	-1	0	-1	0	0	2
COc1cc2cc(C(c3nnnn3C(C)(C)C)N3CCc4ccccc43)c(=O)[nH]c2cc1OC (configuration not stated)	7.3*	0	-1	0	0	-4	0	0
CN(C)CC(=O)N[C@H]1C[C@@H]2O[C@H](CO)CC[C@@H]2O[C@@H]1CCc1ccc(-c2ccc(F)cc2)cc1	-1	x	1	0	-1	2	x	x
COc1cccc(/C=N/Nc2ccccc2C(=O)O)c1O	7.8*	5.0*	9	3	1.4*	5	1	11*
Cc1ccc(Cc2c(-c3ccc(F)cc3)nc3ccc(Cl)cn23)cc1	1	3	3	2	1	-1	x	x
